Source: PubChem BioAssay (several laboratories)
Rv3671c inh: Rv3671c serine protease inhibitors, primary screen, biochemical, fluorescence polarization, M. tuberculosis H37Rv; P9WHR9; inhibition, % at 5.96 µM; 0.048% of 320,000 active;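 also: extracellular domain of Rv3671c used as enzyme; 0% = enzyme with DMSO and 100% = no enzyme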
Target sequence (P9WHR9 whole entry, looked up, the tested form may be a part): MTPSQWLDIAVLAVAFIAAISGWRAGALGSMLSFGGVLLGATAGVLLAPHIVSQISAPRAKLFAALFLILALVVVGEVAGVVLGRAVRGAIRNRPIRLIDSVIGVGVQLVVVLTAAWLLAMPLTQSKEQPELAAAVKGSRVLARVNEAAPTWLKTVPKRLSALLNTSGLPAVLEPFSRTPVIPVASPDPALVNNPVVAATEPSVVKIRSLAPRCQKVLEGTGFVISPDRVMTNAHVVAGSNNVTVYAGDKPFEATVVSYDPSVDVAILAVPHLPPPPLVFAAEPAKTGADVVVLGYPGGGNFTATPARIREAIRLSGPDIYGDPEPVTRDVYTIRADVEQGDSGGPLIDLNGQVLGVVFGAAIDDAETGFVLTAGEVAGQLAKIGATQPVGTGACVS
Mtb UGM inh: M. tuberculosis UGM enzyme inhibitors, primary screen, biochemical, fluorescence polarization, single point; purified UGM, fluorescence polarization probe displacement; 0.06% of 320,000 active; inhibition, % at 10 µM; AID 504406, 2011; in the data active = inhibition above about 10%, passing the limit was not always enough; inconclusive = no clear call, values can overlap the other calls
Mtb bLac sens: beta-lactam sensitization of Mtb H37Rv, H37Rv; M. tuberculosis H37Rv growth with meropenem, percent inhibition; inhibition, % at 25 µM; 0.27% of 330,000 active; AID 434955, 2010; call rule not given here;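 also: growth measured after seven days incubation then overnight dye step; 0% = bacteria only wells and 100% = bacteria with antibiotic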
DUSP3 inh: VHR1 phosphatase inhibitors, primary screen, biochemical, absorbance, uHTS. inhibition, % at 13.3 µM. Dual specificity protein phosphatase 3 (Homo sapiens), P51452. recombinant VHR phosphatase, pNPP absorbance. 0.52% of 290,000 active; in the data active = inhibition above about 50%
Mtb hypoxia rep: PubChem AID 1159583. M. tuberculosis hypoxia-regulated fluorescent reporter, fluorescence. fluorescence inhibition, % (concentration not given with the values). 0.1% of 300,000 active; in the data active = fluorescence inhibition mostly above about 23%, no sharp cut-off; inactive = mostly below about 17%
Rv3671c cf: Rv3671c serine protease inhibitors, retest, confirmation, biochemical, fluorescence polarization, M. tuberculosis H37Rv. 40% of 140 active. shares compounds with Rv3671c inh. inhibition, % at 5.96 µM
An asterisk follows results filed as active. A selection: hits, their analogues and other compounds. The true share with any hit is near 0.59%. Rule as the data show it, unless noted: active = inhibition above about 38%; inactive = the rest.

For Cc1cc(C)cc(-n2c(O)c(C=NC3CCS(=O)(=O)C3)c3ccccc3c2=O)c1 (stereo unspecified) the results were Rv3671c inh 58*, Mtb UGM inh -2, Mtb bLac sens -3, DUSP3 inh 11, Mtb hypoxia rep -6 and Rv3671c cf 48*.
CC1=C/C(=C\C=C(C#N)C#N)N(C)c2ccccc21 was read as Rv3671c inh -223, Mtb UGM inh 1, Mtb bLac sens -1 and DUSP3 inh 21.
For COc1ccc(OCCn2c(C)c(/C=N/n3cnnc3)c3ccccc32)cc1 the results were Rv3671c inh 1, Mtb UGM inh 0, Mtb bLac sens 0 and DUSP3 inh 21.
COc1ccc2nc3cc(Cl)ccc3c(Nc3cc(C(C)C)c(O)cc3C)c2c1 was read as Rv3671c inh 40*, Mtb UGM inh 1, Mtb bLac sens 100, DUSP3 inh 5, Mtb hypoxia rep -3 and Rv3671c cf 46*.
O=c1c(Cc2ccc(Cl)cc2)c(O)ccn1Cc1ccncc1 was read as Rv3671c inh -5, Mtb UGM inh -1, Mtb bLac sens -10, DUSP3 inh 22 and Mtb hypoxia rep -1.
For COc1ccc(C2c3c(ncn(CCN4CCOCC4)c3=N)Oc3ccc4ccccc4c32)cc1 (stereo unspecified) the results were Rv3671c inh -9, Mtb UGM inh 2, Mtb bLac sens 26, DUSP3 inh 3 and Mtb hypoxia rep 11.
`O=c1oc(-c2ccccc2Br)nc2ccccc12` gave Rv3671c inh 40*, Mtb UGM inh -3, Mtb bLac sens 61, DUSP3 inh 21, Mtb hypoxia rep 16 and Rv3671c cf 66*.
O=[N+]([O-])c1cc(Cl)cc(/C=N/NC(=S)Nc2ccc(S(=O)(=O)N3CCOCC3)cc2)c1O was read as Rv3671c inh 58*, Mtb UGM inh 3, Mtb bLac sens 40, DUSP3 inh 20 and Rv3671c cf 14.
`Cc1ccc(C=NNc2nc(N3CCOCC3)nc(N3CCOCC3)n2)o1` gave Mtb hypoxia rep 6.
Screening COc1ccc(CCNC(=O)C(C)OC(=O)c2ccco2)cc1OC (stereo unspecified) returned Rv3671c inh 3, Mtb UGM inh 1, Mtb bLac sens 5, DUSP3 inh -14 and Mtb hypoxia rep -1.
For C[n+]1c2ccccc2nc2ccc(NCCO)cc21 the results were Rv3671c inh 43*, Mtb UGM inh 0, Mtb bLac sens 99 and Rv3671c cf 42*.
Screening COC(=O)c1ccccc1NC(=O)CN(c1c(C)cccc1C)S(C)(=O)=O returned Rv3671c inh 0, Mtb UGM inh -4, Mtb bLac sens -2, DUSP3 inh 18 and Mtb hypoxia rep 8.
Screening CCn1cc(C(=O)OCC(=O)c2ccc(Cl)cc2)c(=O)c2ccc(C)nc21 returned Rv3671c inh -4, Mtb UGM inh 2, Mtb bLac sens -17, DUSP3 inh -1 and Mtb hypoxia rep 7.
CNc1ccc2nc3ccccc3[n+](C)c2c1 was read as Rv3671c inh 107*, Mtb UGM inh 2, Mtb bLac sens 99 and Rv3671c cf 82*.
Screening Cc1noc(C(=O)Nc2ccc(F)c(Cl)c2)c1Cl returned Rv3671c inh 61*, Mtb UGM inh -3, Mtb bLac sens 0, DUSP3 inh -28, Mtb hypoxia rep 5 and Rv3671c cf -5.
`CN1C(=S)SC(C)(C)C1NO` (stereo unspecified) gave Rv3671c inh 5, Mtb UGM inh 1, Mtb bLac sens -10, DUSP3 inh -2 and Mtb hypoxia rep -4.
`O=C(CN1C(=O)/C(=C2\SC(=S)N(C3CCS(=O)(=O)C3)C2=O)c2ccccc21)Nc1ccccc1` (stereo unspecified) gave Rv3671c inh -6, Mtb UGM inh -3, Mtb bLac sens 7, DUSP3 inh 48 and Mtb hypoxia rep 5.
